# Screens as filed in PubChem BioAssay.
# This is a sample that favours compounds with a hit; in the whole collection about 8.8% have one here.
# KB-3-1 tox – KB-3-1 parental cell cytotoxicity. KB-3-1 viability, CellTiter-Glo ATP luminescence, 72 h. Potency, µM (doses to about 46.1 µM), actives largely listed as cytotoxic. 400,000 tested, 1.4% active. AID 1347075; note: potency is the fitted concentration of half-maximal effect; nearly all actives have a fitted effect of over 60% in size
#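 KB-3-1 cells, DMEM (no phenol red) + 10% FBS; compound by pin transfer, 72 h, 37 °C. Readout: CellTiter-Glo luminescence after 10 min. Data normalized, curve-fitted.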
# KB-V1 cytotox – KB-V1 MDR subline cytotoxicity. KB-V1 MDR cells viability, CellTiter-Glo, 72 h. Potency, µM (series often up to 46.1 µM), usual class: cytotoxic. 400,000 tested, 3.4% active; note: potency is the fitted concentration of half-maximal effect; nearly all actives have a fitted effect of over 60% in size
#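 KB-V1, DMEM (no phenol red) + 10% FBS; cpd pin-transferred, titration series; 72 h, 37 degrees C; CellTiter-Glo, luminescence. Data normalized, curve-fit.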
# IL-1B inflam inh – inflammasome signaling inhibition, IL-1 beta readout. 360,000 tested, 4.7% active. THP-1 LPS/ATP IL-1B secretion, AlphaLISA, 16 h; hits give low values. activity change, % at 57.5 µM; in the data active = activity change below about -50%; inconclusive = mostly about -30% to -49%
#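 Secreted IL-1B measured by AlphaLISA bead assay after 16 h compound exposure of THP-1 cells; compounds (final up to 57.5 uM) added 1 h before LPS (250 ng/mL) and ATP (1.25 mM) stimulation; lower signal means less secretion.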
# HT1080 IDH1KD tx – HT-1080 IDH1 knockdown cell toxicity (counter line); HT-1080 IDH1 knockdown viability, ATP luminescence, 48 h; Potency, µM (doses to about 46.1 µM), for inactives: at the top dose activity, negative = toxicity, most hits filed as cytotoxic; 360,000 tested, 2% active;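 note: potency is the fitted concentration of half-maximal effect; 0% = DMSO wells and -100% = cell-free medium wells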
#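 Knockdown cells (IDH1KD HT-1080) received compounds 2 h after plating at 750 cells/well and were kept 48 h at 37 °C in 5% FBS RPMI. A CellTiter-Glo luminescence read gave % activity for curve fitting.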
# HT1080-NT tox – kills 2HG-producing HT-1080-NT fibrosarcoma cells; Potency, µM (titrated, usually from 46.1 µM), without a hit: at the top dose activity, negative = less viability, actives largely listed as cytotoxic; 360,000 tested, 1.6% active; HT-1080-NT fibrosarcoma viability, CellTiter-Glo ATP luminescence, 48 h;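 note: NT is the 2HG producing partner of a matched IDH1 knockdown line; potency is the fitted concentration of half-maximal effect; 0% = DMSO-treated cells and -100% = media-only wells without cells; nearly all actives have a fitted effect of over 55% in size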
#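 Compounds were tested in concentration-response format on HT-1080-NT cells for 48 hours at 37 degrees C. Cell viability came from CellTiter-Glo luminescence; curves were classified by r2, response magnitude and activity.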
# An asterisk follows results filed as active; i = inactive; ? = inconclusive; · = not tested or not shown; [ ] = dose if it differs, or a comment. Unless noted, calls come from the whole dose curve; as a rule, active = well fitted curve in the direction sought with a large enough effect; inconclusive = small, poorly fitted or top-dose-only effect, or another doubt; inactive = no such curve, though single readings can be large; an effect the other way counts as inactive or inconclusive. Unless noted, % is set by controls: 0 for no effect and ±100 for the full control effect.
SMILES,KB-3-1 tox,KB-V1 cytotox,IL-1B inflam inh,HT1080 IDH1KD tx,HT1080-NT tox
CC(C)(C)OC(=O)NCCc1nnc(SCc2ccccc2Cl)o1,i,i,9,1%,13%
Cc1ccc(C(=O)COC(=O)CSc2cccc3cccnc23)c(C)c1,i,i,-88*,-27%,-8%
Cc1ccc(/C=N/NC(=O)CN(Cc2ccccc2)S(=O)(=O)c2ccc3c(c2)OCCO3)cc1,i,5.8µM*,?,-13%,-4%
COc1ccccc1C1(CCNS(=O)(=O)c2ccc(C)cc2)CCOC(C(C)C)C1 (configuration not stated),?,3.7µM*,?,5%,3%
Cc1cnn(CCC(=O)NNC(=S)Nc2cccc(Cl)c2)c1,i,i,10,0.71µM*,0.79µM*
Cc1ccc(S(=O)(=O)C(C#N)c2nc3ccccc3nc2N2CCN(C)CC2)cc1 (configuration not stated),?,i,-14,8%,0%
Cc1cccc(Cn2c(=O)n(-c3ccc(CC(=O)NCc4ccco4)cc3)c(=O)c3sccc32)c1,23µM*,?,-13,?,?
COc1ccc(OC)c(NC(=O)Cn2cc(C(=O)c3ccco3)c3ccccc32)c1,i,23µM*,-21,0%,-10%
COc1cc2c3nnc(-c4ccc(F)cc4)c-3cn(Cc3ccc(F)cc3)c2cc1OC,?,i,21,?,-7%
COc1ccc(CCN(C)c2ncnc3sccc23)cc1OC,i,i,-53*,-7%,-16%
O=C(NC(=S)Nc1ccc(S(=O)(=O)NC2CCCCC2)cc1)c1cccs1,?,i,-65*,?,-16%
Cc1cc(S(=O)(=O)c2ccc(Cl)cc2)nc(S(=O)(=O)c2ccc(Cl)cc2)c1C#N,9.2µM*,?,-103*,6.5µM*,?
Cc1cccc(Cn2c(=O)n(-c3ccccc3C)c(=O)c3c2c2cc(C)ccc2n3C)c1,i,i,·,·,·
CCn1c(Cc2ccccc2)nnc1SCC(=O)N1CCCC1=O,i,i,-14,15%,3%
CCOC(=O)N1CCN(S(=O)(=O)c2ccc(OC)c(Cl)c2Cl)CC1,i,i,-3,-8%,-9%
CC(=O)Nc1ccccc1NC(=O)C/C(C)=N/NC(=O)c1ccc([N+](=O)[O-])c(Cl)c1,i,i,14,18%,17%
C[n+]1cccc(O)c1SCc1ccccc1,i,?,5,23µM*,-25%
Cc1ccc(Nc2nc(N)nc(CN3CCN(Cc4ccc5c(c4)OCO5)CC3)n2)cc1C,i,?,-74*,?,?
Cc1c(NC(=S)/C=C2\N(C)c3ccccc3C2(C)C)c(=O)n(-c2ccccc2)n1C,i,23µM*,-7,-19%,-13%
Cc1ccc(NC(=O)CNc2ccc(Cl)c(Cl)c2)cc1S(=O)(=O)N(C)C,?,21µM*,1,?,?
Cc1ccc(S(=O)(=O)CCc2nnc(NC(=O)CCl)s2)cc1C,?,i,-100*,15µM*,?
CC(=O)c1sc(=S)n(-c2ccccc2)c1C,i,i,5,-9%,1%
COc1ccc([C@H]2CC(=O)C=C(c3cc(OC)ccc3OC)C2)cc1,16µM*,23µM*,-7,?,?
Cc1ccc(-c2nc3c(c(=O)[nH]c(=O)n3Cc3ccccc3)n2Cc2ccccc2)o1,i,?,33,-2%,-23%
O=C(C[C@H]1C[C@H](C(=O)N2CCOCC2)[C@@]2(CCC3CCCC3)c3[nH]c4cc(-c5ccco5)ccc4c3CCN2C1=O)NCCCn1ccnc1,?,i,?,16µM*,?
SMILES,KB-3-1 tox,KB-V1 cytotox,IL-1B inflam inh,HT1080 IDH1KD tx,HT1080-NT tox
Cc1nnc(SCC(=O)N2CC(=O)Nc3ccccc32)n1-c1ccccc1,i,i,-5,-6%,-9%
O=C(N/N=C/c1c[nH]c2ccccc12)c1ccn(Cc2ccc(Cl)cc2Cl)n1,i,i,-7,-12%,-21%
COc1ccc(N(C(=O)c2snc(C(N)=O)c2N)C(C(=O)NC2CCCC2)c2ccco2)cc1 (configuration not stated),i,i,-15,-9%,-4%
CCn1cc(C(=O)NCCc2ccc(Cl)cc2)c(=O)c2cc(S(=O)(=O)N(C)C)ccc21,?,i,6,-5%,3%
C[C@]12CC[C@@H]3c4ccc(O)cc4CC[C@H]3[C@@H]1CC[C@@H]2O,i,?,24,?,?
Nc1nc2ccc(Cl)cc2[nH]1,i,i,10,-22%,-17%
CCOC(=O)N1CCC2(CC1)OC(=O)C(C)=C2C(=O)NCc1cccc(F)c1,i,i,·,·,·
COc1cccc(-c2nc(N3CCN(C)CC3)c3ccccc3n2)c1O,i,?,-98*,15µM*,-24%
COc1cc(C2C=C(c3cccs3)Nc3ncnn32)cc(OC)c1OC (configuration not stated),1µM*,3.7µM*,-4,?,?
CC(=O)c1cccc(NC(=O)c2ccc3c(=O)n4c(nc3c2)CCCCC4)c1,i,?,24,1%,0%
O=C(Nc1nnc(C(F)(F)F)s1)C1COc2ccccc2O1 (configuration not stated),?,?,?,23µM*,?
COc1ccc([C@H]2CC(=O)C=C(c3c(OC)cccc3OC)C2)cc1,?,?,0,5.8µM*,4.6µM*
COC1=CC(=O)C(C2CC(=O)c3c(O)cc(O)cc3O2)=CC1=O (configuration not stated),i,?,-97*,-3%,4%
COc1cc(/C=C/C(=O)OCC(=O)N2CCC(C)CC2)ccc1OCC#N,i,i,-28,6%,4%[9.24 µM]
CCOC(=O)C1=CC[C@@H](c2ccccc2)N(S(=O)(=O)c2ccc(C)cc2)[C@H]1C=C(C)C,?,i,9,?,-21%
COc1ccc(Cl)cc1N1C(=O)/C(=C\c2sccc2C)N=C1SCC(=O)NC1CC1,i,21µM*,?,-29%,?
CC(=O)N1c2ccc(S(=O)(=O)NCC3CCC(C(=O)N4CC(C)CC(C)C4)CC3)cc2CC1C (configuration not stated),i,i,31,0%,-16%
Cc1ccc(C)c(-n2nnnc2Sc2nnnn2-c2ccccc2)c1,?,i,-109*,16µM*,?
